Test [1] is described as follows: Human pregnane X receptor (PXR) small molecule agonists, qHTS cell viability counter screen (AID 1346977). Also: nearly all actives have a fitted effect of over 50% in size. Also: potency is read from the fitted curve at half-maximal effect. The gist of the method:
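Viability counter screen: CellTiter-Fluor signal in PXR-Luc HepG2 cells, 24hr compound exposure, 37C, 5% CO2.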
(In qHTS, concentration-response curves come from the screen itself.)

The nature of test [2]: Caspase-3/7 induction in HepG2 cells by small molecules, qHTS assay (AID 1346978). Also: nearly all actives have a fitted effect of over 15% in size. The gist of the method: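 Wild-type HepG2 cells, 2,000/well, settled 5 hr at 37 C and 5% CO2, then compound-treated for 17 hr; caspase-3/7 activity read by luminescent Caspase-Glo 3/7 after 30 min at room temperature.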
A short description of test [3]: Caspase-3/7 induction in CHO-K1 cells by small molecules, qHTS cell viability counter screen (AID 1346979). Also: nearly all actives have a fitted effect of over 35% in size. Also: potency is read from the fitted curve at half-maximal effect. In outline:
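Viability readout by fluorescence (CellTiter-Fluor) on wild-type CHO-K1 cells exposed for 16hr at 37C and 5% CO2 to compounds delivered in DMSO; reagent incubated 1hr before reading.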

The nature of test [4]: Caspase-3/7 induction in CHO-K1 cells by small molecules, qHTS assay (AID 1346980). Also: nearly all actives have a fitted effect of over 15% in size. The gist of the method: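 Wild-type CHO-K1 cells exposed to compounds for 17hr at 37 C, 5% CO2. Caspase-3/7 activity then measured by Caspase-Glo 3/7 luminescence after 30min at room temperature.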
Test [5] can be described thus: Caspase-3/7 induction in HepG2 cells by small molecules, qHTS cell viability counter screen (AID 1346981). Also: nearly all actives have a fitted effect of over 30% in size. Also: potency is read from the fitted curve at half-maximal effect. As to activity change, negative = cytotoxicity: series mostly up to about 92 µM. In outline: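 Counter screen for cytotoxicity: HepG2 exposed 16 hr to compounds, then CellTiter-Fluor viability signal (fluorescence, 1 hr reagent incubation).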
For test [6], the target named is Cytochrome P450 2D6 (Homo sapiens) (UniProt P10635). The experiment in a line: Cytochrome P450 Family 2 Subfamily D Member 6 (CYP2D6) small molecule antagonists: luciferase reporter qHTS assay (AID 1671196). Also: nearly all actives have a fitted effect of over 50% in size. Also: potency is read from the fitted curve at half-maximal effect. As to activity change, negative = inhibition: series mostly up to about 120 µM. In outline: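 Inhibition of CYP2D6 was gauged by loss of luminescence, since light produced tracks the luciferin generated from a proluciferin substrate. A 10 min room-temperature preincubation preceded 1 h NADPH-supported turnover.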
Cytochrome P450 2D6 (Homo sapiens), sequence (P10635 whole entry, looked up): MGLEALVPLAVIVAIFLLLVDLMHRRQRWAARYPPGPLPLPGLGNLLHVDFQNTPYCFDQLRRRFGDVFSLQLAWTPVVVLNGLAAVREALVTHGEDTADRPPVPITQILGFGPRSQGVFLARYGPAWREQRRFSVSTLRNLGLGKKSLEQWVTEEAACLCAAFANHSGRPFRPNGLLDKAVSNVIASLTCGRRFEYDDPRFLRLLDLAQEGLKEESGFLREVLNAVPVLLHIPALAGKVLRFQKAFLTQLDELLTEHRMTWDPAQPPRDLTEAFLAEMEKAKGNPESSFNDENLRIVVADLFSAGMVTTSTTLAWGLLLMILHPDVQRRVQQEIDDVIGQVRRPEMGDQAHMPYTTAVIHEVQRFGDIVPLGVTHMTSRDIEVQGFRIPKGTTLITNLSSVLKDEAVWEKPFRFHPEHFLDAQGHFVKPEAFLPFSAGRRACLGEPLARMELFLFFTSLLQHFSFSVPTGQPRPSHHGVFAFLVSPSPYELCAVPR
In general terms: A reporter such as luciferase makes a cellular process visible.

Test [7] concerns the target Cytochrome P450 2C19 (Homo sapiens) (UniProt P33261). The experiment in a line: Cytochrome P450 Family 2 Subfamily C Member 19 (CYP2C19) small molecule antagonists: luciferase reporter qHTS assay (AID 1671197). Also: nearly all actives have a fitted effect of over 65% in size. Also: potency is read from the fitted curve at half-maximal effect. As to activity change, negative = inhibition: series mostly up to about 120 µM. The gist of the method: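 Quantitative high-throughput screen of the Tox21 library using CYP2C19 with proluciferin substrate. Reaction: NADPH regeneration, 37C, 1 h, after 10 min compound preincubation at room temperature. Readout: luminescence.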

Test [8] deals with Cytochrome P450 2C9 (Homo sapiens) (UniProt P11712). Description: Cytochrome P450 Family 2 Subfamily C Member 9 (CYP2C9) small molecule antagonists: luciferase reporter qHTS assay (AID 1671198). Also: nearly all actives have a fitted effect of over 50% in size. Also: potency is read from the fitted curve at half-maximal effect. As to activity change, negative = inhibition: series mostly up to about 120 µM. The gist of the method: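 P450-Glo proluciferin substrate with CYP2C9 enzyme; 10 min RT preincubation, then NADPH regeneration 1 h at 37C; luciferin detection reagent 20 min RT, luminescence in relative luminescence units.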
Cytochrome P450 2C9 (Homo sapiens), sequence (P11712 whole entry, looked up): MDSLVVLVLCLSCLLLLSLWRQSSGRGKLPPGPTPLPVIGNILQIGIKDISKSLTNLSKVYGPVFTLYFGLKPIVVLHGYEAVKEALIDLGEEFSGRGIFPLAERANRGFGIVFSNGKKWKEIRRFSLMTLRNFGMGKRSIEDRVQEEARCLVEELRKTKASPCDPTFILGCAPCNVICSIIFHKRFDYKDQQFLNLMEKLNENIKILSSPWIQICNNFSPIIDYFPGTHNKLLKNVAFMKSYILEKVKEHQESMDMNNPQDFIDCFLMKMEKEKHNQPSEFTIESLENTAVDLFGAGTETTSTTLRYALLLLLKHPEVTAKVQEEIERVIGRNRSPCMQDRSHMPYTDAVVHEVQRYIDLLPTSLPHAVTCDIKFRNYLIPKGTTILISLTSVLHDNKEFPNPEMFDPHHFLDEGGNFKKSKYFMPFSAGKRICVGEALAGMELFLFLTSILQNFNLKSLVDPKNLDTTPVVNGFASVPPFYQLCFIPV

For test [9], the target named is Cytochrome P450 1A2 (Homo sapiens) (UniProt P05177). The experiment in a line: Cytochrome P450 Family 1 Subfamily A Member 2 (CYP1A2) small molecule antagonists: luciferase reporter qHTS assay (AID 1671199). Also: nearly all actives have a fitted effect of over 50% in size. Also: potency is read from the fitted curve at half-maximal effect. As to activity change, negative = inhibition: series mostly up to about 120 µM. The gist of the method:
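Signal from luciferin formed by CYP1A2 from a proluciferin substrate is read as luminescence, expressed in relative luminescence units. Compounds sit with enzyme 10 min, NADPH-driven reaction runs 1 h, all at room temperature.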

In test [10] the target is Voltage-gated inwardly rectifying potassium channel KCNH2 (Homo sapiens) (UniProt Q12809). Description: Human Ether-a-go-go-Related Gene (hERG) channel small molecule antagonists: fluorescence cell-based qHTS assay (AID 1671200). The gist of the method:
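Thallium served as the potassium surrogate; its influx into dye-loaded U2OS cells carrying the channel was measured by fluorescence over 2 min.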
(Block of hERG is tested as a sign of cardiac risk.)

Test [11] has as its target Cytochrome P450 3A4 (Homo sapiens) (UniProt P08684). The experiment in a line: Cytochrome P450 Family 3 Subfamily A Member 4 (CYP3A4) small molecule antagonists: luciferase reporter qHTS assay (AID 1671201). In outline:
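Relative luminescence units after 20 min with luciferin detection reagent served as read-out. Beforehand, CYP3A4 turned over a proluciferin substrate for 1 h at room temperature with NADPH regeneration, following 10 min compound preincubation.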

In test [12] the target is Nuclear receptor subfamily 1 group I member 2 (Homo sapiens) (UniProt O75469). Description: Human pregnane X receptor (PXR) small molecule agonists, qHTS assay (AID 1346982). Also: nearly all actives have a fitted effect of over 35% in size. The gist of the method: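 Luminescence (ONE-Glo, 30 min RT) after 24 hr compound exposure of PXR-Luc HepG2 cells; cells rested 5 hr post-plating in 5% charcoal-stripped FBS medium.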
Nuclear receptor subfamily 1 group I member 2 (Homo sapiens), sequence (O75469 whole entry, looked up): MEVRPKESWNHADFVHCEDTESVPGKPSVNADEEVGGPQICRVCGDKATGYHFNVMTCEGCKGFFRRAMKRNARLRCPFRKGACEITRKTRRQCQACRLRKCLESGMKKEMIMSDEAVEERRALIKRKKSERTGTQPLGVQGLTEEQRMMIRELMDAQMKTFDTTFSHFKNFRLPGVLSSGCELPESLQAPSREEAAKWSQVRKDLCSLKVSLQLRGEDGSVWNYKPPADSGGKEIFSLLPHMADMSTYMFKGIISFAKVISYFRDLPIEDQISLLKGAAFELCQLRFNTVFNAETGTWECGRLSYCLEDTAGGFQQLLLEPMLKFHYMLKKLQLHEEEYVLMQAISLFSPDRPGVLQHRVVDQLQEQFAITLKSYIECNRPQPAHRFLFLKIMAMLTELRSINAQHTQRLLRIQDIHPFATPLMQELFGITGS
Test [13] addresses Nuclear receptor subfamily 1 group I member 2 (Rattus norvegicus) (UniProt Q9R1A7). The experiment in a line: Rat pregnane X receptor (rPXR) activation by small molecules, qHTS assay (AID 1346983). Also: nearly all actives have a fitted effect of over 20% in size. As to conditions: rPXR luciferase reporter cells, One-Glo luminescence, 24 h; max activation: stronger effect = higher value. The gist of the method:
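Cell-based rPXR activation assay: rPXR cells, 2,000 per well, rested 5hr at 37 C, then exposed to compounds in DMSO for 24 hr at 37 C. Luciferase activity read by One-Glo luminescence after 30 min at room temperature.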

Test [14] concerns the target Nuclear receptor subfamily 1 group I member 2 (Homo sapiens) (UniProt O75469). The experiment in a line: CYP3A4 induction through human pregnane X receptor (PXR) by small molecules, qHTS assay (AID 1346984). Also: nearly all actives have a fitted effect of over 40% in size. The gist of the method: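 DPX-2 reporter cells; 24h cpd, 37C; Luciferin-IPA 3uM final x3h; One-Glo 30 min RT; lumi read.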
Test [15] shares this target. The experiment in a line: Human pregnane X receptor (PXR) activation by small molecules, qHTS assay (AID 1346985). Also: nearly all actives have a fitted effect of over 40% in size. The gist of the method:
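DPX-2 cells (HepG2 co-transfected with a PXR response element and a CYP3A4-promoter luciferase construct) were seeded at 2,000 per well, rested 5 hr at 37C, then exposed to DMSO-dissolved compounds for 24 hr. Activation was read as luciferase luminescence.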

Each structure is given as a SMILES string. Unmarked numbers belong to inactive results. Results filed as inconclusive are left out. The source made the active and inactive calls. Calls follow the shape of the dose curve; as a rule, active = well fitted curve in the direction sought with a large enough effect in the repeat runs; inconclusive = weak or mixed curves; inactive = no such curve, though single readings can be large; an effect the other way counts as inactive or inconclusive.
% is scaled to controls: 0 for no effect and ±100 for the full control effect.

Cytochrome P450 3A4 (Homo sapiens), sequence (P08684 whole entry, looked up): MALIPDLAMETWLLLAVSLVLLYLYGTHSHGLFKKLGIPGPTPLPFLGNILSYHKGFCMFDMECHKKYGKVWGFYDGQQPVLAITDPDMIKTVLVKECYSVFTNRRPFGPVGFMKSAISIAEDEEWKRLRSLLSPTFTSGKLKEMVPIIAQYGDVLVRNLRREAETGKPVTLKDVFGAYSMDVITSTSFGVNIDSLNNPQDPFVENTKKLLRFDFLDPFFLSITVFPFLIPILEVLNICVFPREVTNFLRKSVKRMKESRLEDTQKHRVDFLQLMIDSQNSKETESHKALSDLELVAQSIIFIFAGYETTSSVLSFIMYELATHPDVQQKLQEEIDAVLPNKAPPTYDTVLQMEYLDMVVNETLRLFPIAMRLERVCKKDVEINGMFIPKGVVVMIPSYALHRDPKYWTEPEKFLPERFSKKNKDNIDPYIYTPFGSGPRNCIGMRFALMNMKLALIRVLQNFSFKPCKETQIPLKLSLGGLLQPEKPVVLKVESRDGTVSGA
Voltage-gated inwardly rectifying potassium channel KCNH2 (Homo sapiens), sequence (Q12809 whole entry, looked up): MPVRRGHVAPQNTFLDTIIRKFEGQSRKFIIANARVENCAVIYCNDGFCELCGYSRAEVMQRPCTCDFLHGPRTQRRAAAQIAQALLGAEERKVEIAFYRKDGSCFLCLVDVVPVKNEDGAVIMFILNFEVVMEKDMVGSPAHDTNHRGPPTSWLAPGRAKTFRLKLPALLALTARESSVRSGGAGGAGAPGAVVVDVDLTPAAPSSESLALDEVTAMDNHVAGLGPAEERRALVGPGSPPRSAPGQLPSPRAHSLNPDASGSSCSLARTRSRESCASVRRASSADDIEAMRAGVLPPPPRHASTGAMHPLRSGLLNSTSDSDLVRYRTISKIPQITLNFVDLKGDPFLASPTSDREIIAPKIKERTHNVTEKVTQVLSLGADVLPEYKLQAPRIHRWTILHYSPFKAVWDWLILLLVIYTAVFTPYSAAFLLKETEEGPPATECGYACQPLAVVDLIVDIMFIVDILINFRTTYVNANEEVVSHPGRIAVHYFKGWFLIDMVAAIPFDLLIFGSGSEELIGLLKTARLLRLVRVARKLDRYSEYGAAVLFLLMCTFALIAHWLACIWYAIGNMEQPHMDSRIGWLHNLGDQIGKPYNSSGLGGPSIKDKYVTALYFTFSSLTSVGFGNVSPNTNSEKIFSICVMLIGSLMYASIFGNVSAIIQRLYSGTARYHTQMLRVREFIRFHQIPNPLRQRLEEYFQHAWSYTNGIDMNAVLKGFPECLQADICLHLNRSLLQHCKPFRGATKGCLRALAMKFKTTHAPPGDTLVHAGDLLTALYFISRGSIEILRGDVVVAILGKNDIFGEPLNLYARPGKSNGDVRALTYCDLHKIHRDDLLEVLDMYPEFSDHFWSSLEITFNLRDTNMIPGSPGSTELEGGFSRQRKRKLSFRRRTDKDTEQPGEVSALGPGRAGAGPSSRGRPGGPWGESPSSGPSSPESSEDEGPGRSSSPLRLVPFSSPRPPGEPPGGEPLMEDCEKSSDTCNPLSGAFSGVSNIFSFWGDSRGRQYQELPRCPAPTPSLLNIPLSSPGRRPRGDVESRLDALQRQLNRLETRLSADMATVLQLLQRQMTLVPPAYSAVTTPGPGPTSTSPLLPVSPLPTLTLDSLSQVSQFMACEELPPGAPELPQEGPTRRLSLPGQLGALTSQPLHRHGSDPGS
Cytochrome P450 1A2 (Homo sapiens), sequence (P05177 whole entry, looked up): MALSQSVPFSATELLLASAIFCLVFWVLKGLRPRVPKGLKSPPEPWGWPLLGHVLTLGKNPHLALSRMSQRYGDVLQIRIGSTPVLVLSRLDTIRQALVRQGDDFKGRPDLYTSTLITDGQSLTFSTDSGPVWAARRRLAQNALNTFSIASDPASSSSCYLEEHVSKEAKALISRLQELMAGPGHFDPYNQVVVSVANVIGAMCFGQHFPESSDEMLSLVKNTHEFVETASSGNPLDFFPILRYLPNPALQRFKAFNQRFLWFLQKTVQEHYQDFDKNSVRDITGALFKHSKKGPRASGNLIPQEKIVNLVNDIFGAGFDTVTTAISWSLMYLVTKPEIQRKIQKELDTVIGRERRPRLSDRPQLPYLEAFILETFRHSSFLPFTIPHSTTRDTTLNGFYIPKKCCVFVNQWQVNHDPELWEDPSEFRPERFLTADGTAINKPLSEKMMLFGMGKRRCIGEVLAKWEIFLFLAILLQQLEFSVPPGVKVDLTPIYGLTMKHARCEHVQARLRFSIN
Cytochrome P450 2C19 (Homo sapiens), sequence (P33261 whole entry, looked up): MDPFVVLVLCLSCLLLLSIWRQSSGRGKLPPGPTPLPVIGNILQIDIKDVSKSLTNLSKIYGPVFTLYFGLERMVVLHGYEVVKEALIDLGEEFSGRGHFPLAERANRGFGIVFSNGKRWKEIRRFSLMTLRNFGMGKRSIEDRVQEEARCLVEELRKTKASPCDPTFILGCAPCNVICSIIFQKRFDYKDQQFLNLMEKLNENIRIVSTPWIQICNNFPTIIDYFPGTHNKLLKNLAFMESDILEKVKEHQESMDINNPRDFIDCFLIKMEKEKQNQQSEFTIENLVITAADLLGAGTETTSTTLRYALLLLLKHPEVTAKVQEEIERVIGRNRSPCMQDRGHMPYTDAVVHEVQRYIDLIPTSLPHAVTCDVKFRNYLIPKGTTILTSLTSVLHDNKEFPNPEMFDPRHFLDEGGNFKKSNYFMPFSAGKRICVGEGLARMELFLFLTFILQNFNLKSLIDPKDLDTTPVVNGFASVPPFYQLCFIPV
Nuclear receptor subfamily 1 group I member 2 (Rattus norvegicus), sequence (Q9R1A7 whole entry, looked up): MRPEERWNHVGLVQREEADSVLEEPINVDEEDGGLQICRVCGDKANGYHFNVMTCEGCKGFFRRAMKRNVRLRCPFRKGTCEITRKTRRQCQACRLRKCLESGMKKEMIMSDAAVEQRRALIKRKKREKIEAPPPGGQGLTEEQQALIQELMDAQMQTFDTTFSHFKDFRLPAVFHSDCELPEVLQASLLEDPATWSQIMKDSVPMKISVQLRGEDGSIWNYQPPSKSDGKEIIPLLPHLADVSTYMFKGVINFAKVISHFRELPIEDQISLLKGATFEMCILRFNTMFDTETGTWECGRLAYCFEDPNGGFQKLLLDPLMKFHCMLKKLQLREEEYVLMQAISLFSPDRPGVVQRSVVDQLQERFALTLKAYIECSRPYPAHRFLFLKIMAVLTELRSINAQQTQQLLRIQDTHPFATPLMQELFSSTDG

Take `CC(COc1ccccc1)NN` (centres undefined): the Potency result in test [1], in [3], in [5], in [6], in test [7] and in [8] was “inactive” in each case. Also, the Potency entry in test [9], in [10] and in [11] was “inactive” in each case. For the same molecule, the result in test [2] and in [4] was inactive.

For the molecule `CCOC(=O)C(=O)CCCCCCl`, the Potency entry in test [1], in test [3], in [5] and in test [11] was “inactive” throughout. The molecule was classed as inactive in test [2] and in test [4]. Further, the Potency is 38.9 µM (active) in test [6] and 17.4 µM (active) in [7].

Regarding `CCOc1ccccc1OCC`, the Potency result in [1], in test [3], in test [5] and in test [10] was “inactive” each time. For the same molecule, the result in test [2] and in test [4] was inactive. Moreover, in [7], the Potency is 71 µM (active).

For the molecule `CC(C)C[C@@H](N)C(=O)O`, the activity change, negative = cytotoxicity in [1] was 28.2% [at 19 µM]; in test [3], -2.25% [at 19 µM]; in [5] it was 1.16% [at 19 µM]. In addition, in test [2], the caspase activation is -0.781% [at 19 µM]. Besides, the caspase-3/7 activation in [4] was -0.0944% [at 19 µM]. Further, the activity change, negative = inhibition in test [10] is 1.04% [at 15.8 µM].

`O=C(CO)[C@@H](O)[C@H](O)[C@H](O)CO`: the Potency entry in [1], in test [3], in test [5], in [6], in test [7] and in test [8] was “inactive” each time. Besides, the Potency result in test [11] is “inactive”. Also, the molecule was classed as inactive in [2] and in [4].

In the case of `CCN[C@H]1C[C@H](C)S(=O)(=O)c2sc(S(N)(=O)=O)cc21`, the Potency result in [1], in test [3], in [12], in test [14], in test [15] and in test [6] was “inactive” throughout. In addition, the Potency entry in test [8], in [9] and in test [11] was “inactive” each time. Besides, the molecule was called inactive in test [2] and in test [4]. In test [13], the max activation is 0.198%.

Regarding `CCCCCC(C)N` (centres undefined), the Potency entry in test [1], in test [3], in test [12], in test [14], in test [15] and in test [6] was “inactive” in each case. The Potency entry in [7], in test [8], in test [9], in test [10] and in test [11] was “inactive” throughout. For the same molecule, the molecule was called inactive in [2] and in test [4]. Besides, in test [13], the max activation is -3.3%.

As for `CN1C(C)(C)CC(O)CC1(C)C`, the Potency entry in test [1], in [3], in [5], in [6], in test [7] and in test [8] was “inactive” in each case. Further, the Potency entry in test [9], in test [10] and in test [11] was “inactive” each time. Besides, the molecule was classed as inactive in [2] and in [4].

With `CCN(Cc1ccccc1)c1ccccc1`, the Potency result in test [1], in [3], in [5], in test [10] and in test [11] was “inactive” each time. Also, the result in [2] and in test [4] was inactive. Moreover, the Potency in [7] is 1.76 µM (active); in [8], 35.1 µM (active); in test [9], 35.1 µM (active).

Turning to `CCCCOC(=O)CCC(C)=O`, the Potency result in test [1], in test [3], in test [12], in test [6], in [7] and in [8] was “inactive” in each case. Further, the Potency result in test [9], in test [10] and in test [11] was “inactive” throughout. Further, the call in test [2] and in test [4] was inactive.

For `CC1=NN(c2cc(S(=O)(=O)O)ccc2Cl)C(=O)C1N=Nc1ccccc1` (centres undefined), the Potency in test [1] was 61.1 µM (active); in test [3], 54.5 µM (active); in [5], 54.5 µM (active). For the same molecule, the molecule was classed as inactive in test [2] and in test [4]. Also, the Potency result in test [6], in [8], in test [9], in test [10] and in [11] was “inactive” each time.

For the origin of these results see PubChem BioAssay (Tox21).
